VLA-4 inh – inhibition in a human VLA-4 binding assay; P13612; VLA-4 expressing cells, ligand binding flow cytometry; inhibition, % (about 7 µM as worked out from the volumes in the protocol); 330,000 compounds, 0.2% hits; in the data active = inhibition above about 50%
CendR NRP1 mod – NRP-1/CendR interaction modulation; O14786; FAM-RPARPAR peptide binding to NRP-1, fluorescence polarization; inhibition, % at 25 µM; 360,000 compounds, 0.85% hits;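 active = inhibition or corrected inhibition above about 18%, plus a signal ratio from 0.5 to 1.5, limit read from the data, passing the limit was not always enough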
A3A deaminase – human APOBEC3A DNA deaminase inhibition. recombinant A3A, FAM/TAMRA ssDNA deamination fluorescence. inhibition, % at 20 µM. 330,000 compounds, 0.41% hits. AID 493011;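 active = at least 40% inhibition at 20 µM here, with at most 30% in a related deaminase screen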
A3G deaminase – blocks human APOBEC3G single-stranded DNA deamination; AID 493012; Q9HC16; inhibition, % at 20 µM; recombinant A3G, ssDNA deamination FAM/TAMRA fluorescence; 330,000 compounds, 0.28% hits;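 active = inhibition of at least 40% at 20 µM, with no more than 30% in the related APOBEC3A deaminase screen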
MIN6 prolif – induces beta-cell replication in MIN6 cells; MIN6 cells proliferation, ATPlite luminescence, 48 h; cells starved in 0.2% serum; 100% = growth in 10% serum; proliferation, % at 10 µM; 330,000 compounds, 0.29% hits;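 active = compounds whose signal lies at least 3.5 SD above the mean of all wells on their plate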
Each line names hits and unclear results; the compound was inactive in the other large screens. The list is not random: actives were taken first. Their share in the collection is about 1.8%.

COCCN(C(=O)CN1CCCc2ccccc21)c1c(N)n(Cc2ccccc2)c(=O)[nH]c1=O	CendR NRP1 mod 26
Cc1cc2nc3c(=O)[nH]c(=S)[nH]c3nc2cc1NC(=O)C(F)(F)F	none
O=C(/C=C/CCc1ccc2c(c1)OCO2)N1CCCCC1	CendR NRP1 mod 23
CCN(CC(=O)Nc1ccc(NC(C)=O)cc1)C(=O)/C=C/c1ccco1	none
CCOC(=O)Cc1ccc(NS(=O)(=O)c2ccc(SC)cc2)cc1	CendR NRP1 mod 25
O=C(CCCc1nc(-c2ccc(Cl)cc2)no1)NC1CCCC1	none
COc1ccc(Cl)cc1NC(=O)CCc1nnc2ccc(N3CCN(C)CC3)nn12	none
Cc1cc(NC(=O)CSc2nc(N)c(NC(=O)c3ccc(F)c(F)c3)c(=O)[nH]2)no1	CendR NRP1 mod 23
CCOC(=O)c1cnc(-c2ccccc2)nc1Oc1ccc(OC)cc1	CendR NRP1 mod 26
COc1ccc(CCNC(=O)CCCn2c(=S)[nH]c3cc4c(cc3c2=O)OCO4)cc1OC	none (no result: VLA-4 inh, A3A deaminase, A3G deaminase, MIN6 prolif)
COc1ccc(NC(=O)c2ccc(OC)c(S(=O)(=O)N3CCCCC3C)c2)cn1 (centres undefined)	CendR NRP1 mod 27
CC(=O)Oc1ccc(C2OC(=O)c3ccccc3N2C(C)=O)cc1 (centres undefined)	none
COc1cc(NC(=O)CSc2nc(=O)n(CCN3CCOCC3)c3c2CCCC3)cc(OC)c1	none
CC(=O)c1cccc(S(=O)(=O)N2CCCC(c3nc4c(nnn4Cc4cccc(Cl)c4)c(=O)[nH]3)C2)c1 (centres undefined)	none
COC(=O)Nc1cc(C(=O)c2ccc(Cl)cc2Cl)c[nH]1	none
CC1(C)S[C@@H]2C(C(=O)OCc3ccccc3)NC(=O)N2C1C(=O)OCc1ccccc1 (some centres undefined)	CendR NRP1 mod 33.5
CC(CC(=O)OCC(=O)NCc1ccc(Cl)cc1)c1ccccc1 (centres undefined)	none
CCCCC1=CC2=CC(=O)C(C)(OC(=O)CC)C(=O)C2=CN1C(CO)CO (centres undefined)	CendR NRP1 mod 35
COc1ccccc1N(C)S(=O)(=O)c1ccc(C(=O)Nc2cccc(Br)c2)cc1	CendR NRP1 mod 27
CC1Sc2ccc(S(=O)(=O)CCC(=O)NC3CCCCC3C)cc2NC1=O (centres undefined)	none
N#Cc1ccccc1OCC(=O)Nc1nnc(C2CC2)s1	none
CCOC(=O)c1c(N)nn(C(=O)C(C)C)c1-c1ccccc1	CendR NRP1 mod 22
CCOC(=O)c1ccc(-c2c(-c3cc(OC)c(OC)c(OC)c3)noc2C)cc1F	CendR NRP1 mod 25.2
COc1ccc(C(=O)Nc2n[nH]c(-c3ccncc3)n2)cc1	CendR NRP1 mod 26
OC(CN1CCN(Cc2ccccc2)CC1)Cn1c2ccccc2c2ccccc21 (centres undefined)	none
Cc1ccc(Cl)cc1C1=CC(=O)C[C@H](c2ccc(F)cc2)C1	CendR NRP1 mod 27
Cc1cc(NC2=CC(=O)C(=O)c3ccccc32)no1	CendR NRP1 mod 28 (no result: VLA-4 inh, A3A deaminase, A3G deaminase, MIN6 prolif)
Cc1csc(NC(C)c2nc3cc(C(F)(F)F)ccc3n2CCCO)n1 (centres undefined)	CendR NRP1 mod 35.4 (no result: VLA-4 inh)
O=C(NNC(=O)C1CCN(c2ncccn2)CC1)c1ccc(F)cc1	CendR NRP1 mod 41.5
Cc1sc2nc(SCC(=O)N(CCO)CCO)n(C3CCCCC3)c(=O)c2c1C	CendR NRP1 mod 24
OC(CCc1ccncc1)COc1ccccc1 (centres undefined)	CendR NRP1 mod 20
CC(=O)c1ccc(S(=O)(=O)Nc2ccccc2C(=O)NC2CC2)cc1	none
CS(=O)(=O)c1cnc(-c2ccccc2)nc1Oc1ccc(Cl)cc1	CendR NRP1 mod 23
Cc1cccc(C(CC(=O)N2CCCCC2)c2ccccc2)c1O (centres undefined)	none
NC(=O)C1CCN(c2nc(-c3ccccc3C(F)(F)F)cs2)CC1	CendR NRP1 mod 30
CC(C)n1c(NCc2ccc(N(C)C)cc2)nc2ccccc21	CendR NRP1 mod 29
N#Cc1ccc(C(=O)OCCCc2cc3ccccc3c(=O)o2)cc1	none
CC(C)(C)OC(=O)[C@H](CCCCN)NC(=O)c1nc[nH]c1C(=O)NCCCCCN	CendR NRP1 mod 21
O=C(NCCCN1CCOCC1)c1ccc2c(=O)n(-c3ccc(F)c(Cl)c3)c(=S)[nH]c2c1	CendR NRP1 mod 24
Cc1onc(-c2c(Cl)cccc2Cl)c1C(=O)c1c[nH]c(C(=O)NCCCN2CCOCC2)c1	CendR NRP1 mod 23
CC(OC(=O)c1ccc(=O)n(Cc2ccccc2)n1)C(=O)Nc1cccc(Cl)c1 (centres undefined)	CendR NRP1 mod 16.7
Cc1ccc(C)c2c1N(Cc1ccccc1)C(=O)C21OCCO1	none
Cc1cc2c(cc1S(=O)(=O)NC1CCCCC1C)OCC(=O)N2 (centres undefined)	CendR NRP1 mod 39.5
O=[N+]([O-])CC(=Nc1ccc(F)cc1)N/N=C\c1oc(O)c2ccccc12	none (no result: CendR NRP1 mod)
Oc1cc2ccccc2cc1-c1n[nH]c(=S)n1Cc1ccco1	CendR NRP1 mod 21
O=C(C[C@@H]1C/C=C\CC[C@H](Cc2ccc(F)cc2)C(=O)OC[C@@H]2CCCN2C1=O)NCCO	CendR NRP1 mod 20.4
Nc1cc(=O)n(Cc2ccccc2)c(=O)n1-c1ccc(F)cc1	none
O=C(CCC(=O)N(CC(=O)NC1CCCCC1)Cc1cccs1)Nc1ccccn1	none
CCOC(=O)C1CCN(C(=O)c2ccc(OC3CCN(C(=O)COC)CC3)cc2)CC1	none (no result: VLA-4 inh)
O=C(NC1CCCCCC1)C1CCN(S(=O)(=O)c2cccc3cccnc23)CC1	none
CC1CCN(c2ccc(NC(=O)C3CCCN3S(=O)(=O)c3ccc(F)cc3)cc2)CC1 (centres undefined)	none
Cc1ccc(Cn2nnc3c(=O)[nH]c(C4CCCN(S(=O)(=O)c5ccc(F)cc5)C4)nc32)cc1 (centres undefined)	none
CC(C)(C)OC1NS(=O)(=O)OCC1NCOC(Cl)(Cl)Cl (centres undefined)	CendR NRP1 mod 26
CS(=O)(=O)N(CC(=O)NCc1ccco1)c1ccc(OCc2ccccc2)cc1	none
Nc1cc(=O)n(Cc2ccccc2)c(=O)n1-c1ccc(Cl)cc1	CendR NRP1 mod 36
CCN(CCNC(=O)c1cccc(N2CCCC2=O)c1)c1ccccc1	none
NC(=O)c1oc2ccccc2c1NC(=O)c1nc2ccccc2s1	CendR NRP1 mod 24
COC(=O)CCCC1=CC2=C(c3ccccc3)C(=O)C(C)(OC(=O)C3CCCC3)C(=O)C2=CN1C1CCCC1 (centres undefined)	CendR NRP1 mod 30.1
O=C(C1CC=CCC1)N1CCCCCC1 (centres undefined)	none (no result: VLA-4 inh, A3A deaminase, A3G deaminase, MIN6 prolif)
CCC(C)c1ccccc1N1CC(C(=O)NCCc2ccc(OC)c(OC)c2)CC1=O (centres undefined)	none
Cc1ccc2oc(C(=O)NCC3CCOCC3)c(C)c2c1	CendR NRP1 mod 26
O=C(Nc1cccnc1)Nc1cccc(F)c1	none
CCCCC1=CC2=CC(=O)C(C)(OC(=O)CC)C(=O)C2=CN1Cc1ccc(OC)cc1 (centres undefined)	CendR NRP1 mod 35

Bioassay records as filed in PubChem.
